Consider 53 compounds from PubChem BioAssay AID880 (National Center for Advancing Translational Sciences (NCATS), 2007).

Where “and” joins values, the source holds several entries; their conditions need not be identical. Identical values can stand only once. Screen size: about 230,000 compounds; about 1,000 (0.43%) were called active. Many of the other results were omitted from the sample, so actives are more common in it than they were. Unmarked numbers belong to inactive results. Calls follow the shape of the dose curve; as a rule, active = well fitted inhibition curve with a large enough effect (not every such curve was filed as active); inactive = no such curve, though single readings can be large or run the other way.
% is scaled to controls: 0 for no effect and ±100 for the full control effect; potency is read from the fitted curve at half-maximal effect.

Chain of Guanine nucleotide-binding protein G(i) subunit alpha-1 (Homo sapiens) (P63096 whole entry, looked up): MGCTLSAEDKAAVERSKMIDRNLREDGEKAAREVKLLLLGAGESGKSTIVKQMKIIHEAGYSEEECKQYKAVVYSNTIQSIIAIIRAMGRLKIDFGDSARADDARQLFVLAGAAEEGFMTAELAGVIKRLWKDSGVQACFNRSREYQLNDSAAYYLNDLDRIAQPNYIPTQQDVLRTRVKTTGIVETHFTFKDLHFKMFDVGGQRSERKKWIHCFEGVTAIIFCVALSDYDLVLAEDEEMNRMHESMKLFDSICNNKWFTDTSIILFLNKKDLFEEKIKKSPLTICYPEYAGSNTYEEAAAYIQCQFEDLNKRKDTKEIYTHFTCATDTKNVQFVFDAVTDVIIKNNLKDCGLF

This test addresses Guanine nucleotide-binding protein G(i) subunit alpha-1 (Homo sapiens) (UniProt P63096). Put plainly: qHTS Assay for Inhibitors of RGS12 GoLoco Motif Activity (Red Fluorophore). Also: nearly all actives have a fitted effect of over 30% in size. The note with it: Gai1:RGS12 GoLoco peptide FP, rhodamine, 10 min; series mostly up to 61.6 µM; activity, negative = inhibition: at the top concentration. The source says: Assay Submitter: Siderovski, David P, University of North Carolina at Chapel Hill
Screening Center PI: Austin, C.P.
Screening Center: NIH Chemical Genomics Center [NCGC]
G-protein-coupled receptors (GPCRs) are major targets for drug discovery. The regulator of G-protein signaling (RGS)-protein family has important roles in GPCR signal transduction. RGS proteins contain a conserved RGS-box, which is often accompanied by other signaling regulatory elements. RGS proteins accelerate the deactivation of G proteins to reduce GPCR signaling; however, some also have an effector function and transmit signals. Combining GPCR agonists with RGS inhibitors should potentiate responses, and could markedly increase the agonist's regional specificity. The diversity of RGS proteins with highly localized and dynamically regulated distributions in brain makes them attractive targets for pharmacotherapy of central nervous system disorders. […] A complex of Gai1 and fluorescently labeled G-alpha-binding peptide (the "GoLoco motif") derived from RGS12 is incubated with library members. Inhibitors of the binding are detected by a decrease in the fluorescence polarization (FP) of the fluorophore. Protein was supplied by Prof. David Siderovski, University of North Carolina at Chapel Hill.
Assay Buffer: 10 mM Tris-HCl, 150 mM NaCl, 0.1 mM GDP (prepared fresh), and 0.05% NP40 at pH 7.5.
15 nM Rhodamine labeled peptide/25 nM protein in columns 1, 2, 5 - 48. Titration of unlabeled peptide control ([H][…][NH2], custom synthesized and HPLC-purified by Tufts University Core Facility) from 20 mM, then 1:2 dilution, 16-point in duplicate, pin-transferred to column 2, rows 1 to 32. Column 1 is neutral.
Rhodamine-labeled peptide (Rhodamine-[…]-NH2) was custom-synthesized and HPLC-purified by Invitrogen (Carlsbad, CA).
Four uL of reagents were dispensed to 1536-well Greiner black solid-bottom plates. Compounds and controls (23 nL) were transferred via Kalypsys PinTool. The plates were incubated for 10 min at room temperature, and then read on ViewLux (Perkin-Elmer) High-throughput CCD imager using BODIPY for the rhodamine-labeled decapeptide probe. During dispense, reagent bottles were kept submerged into 4 deg C water bath and all liquid lines were covered with aluminum foil to minimize probe and protein degradation. All screening operations were performed on a Kalypsys robotic system (Kalypsys, Inc., San Diego, CA) containing one RX-130 and two RX-90 anthropomorphic robotic arms.
Turning to `O=C1NC(c2ccc(-c3ccccc3[N+](=O)[O-])o2)C(C(=O)c2ccc(Cl)cc2)C(O)(C(F)(F)F)N1` (stereo not drawn), the “activity, negative = inhibition” value was 2.26%.

Regarding `O=C(CSc1nc(-c2ccccc2)cs1)Nc1cccc([N+](=O)[O-])c1`, the “activity, negative = inhibition” value is 22.5%.

Consider `O=c1[nH]c2cccnc2n1-c1ccc([N+](=O)[O-])cc1`, for which the “activity, negative = inhibition” value is 1.5%.

Regarding `COc1ccc2c(c1)C(=C(C#N)C#N)C(=O)N2CCc1ccccc1`, the “activity, negative = inhibition” value was 2.09%.

On to `COC(C(=O)Nc1ccc(S(=O)(=O)Nc2ccc(C)c(C)c2)cc1)c1ccccc1` (stereo not drawn), for which the “activity, negative = inhibition” value was 1.08%.

As to `CC1(C)C2CCC1(C)C(OC(=O)c1ccc(O)cc1)C2` (stereo not drawn), the “activity, negative = inhibition” value was 3.31%.

As for `CCOC(=O)C1CCCN(C(=O)COc2ccc(N(C)S(=O)(=O)c3ccc(C)cc3)cc2)C1` (stereo not drawn), the “activity, negative = inhibition” value is 2.68%.

Turning to `Cc1ccc(-c2csc(NC(=O)Cn3[nH]c(=O)c4ccccc4c3=O)n2)cc1`, the “activity, negative = inhibition” value was 23.6%.

On to `Cc1nc(-c2ccccc2)sc1C(=O)/C=C/N(C)C`, for which the “activity, negative = inhibition” value is 8.99%.

For the compound `Cc1cc(C(=O)NNC(=S)Nc2ccccc2C)cs1`, the “activity, negative = inhibition” value was -2.37%.

For the compound `Cc1ccc(NC2=C(Cl)C(=O)OC2OC(=O)c2ccccc2C)cc1` (stereo not drawn), the “activity, negative = inhibition” value is 1.58%.

On to `CCOC(=O)c1c(N)sc(C(C)=O)c1C`, for which the “activity, negative = inhibition” value was 5.69%.

In the case of `Cn1c(=O)n(Cc2ccco2)c(=N)c2c3c(sc21)CCCC3`, the “activity, negative = inhibition” value was 4.71%.

As to `CC(=O)c1ccc(OCCN2CCOCC2)cc1`, the “activity, negative = inhibition” value is -13.5%.

As for `O=C1C=CC(=O)N1c1ccc(N2CCCCC2)cc1`, the Potency was 5.01 µM (active).

`COC(=O)c1sc(=S)n(-c2ccccc2)c1N`: the “activity, negative = inhibition” value is -8.96%.

Consider `CC(=O)Nc1ccc(NC(=O)COc2ccc(S(=O)(=O)NC(C)c3ccccc3)cc2)cc1` (stereo not drawn), for which the “activity, negative = inhibition” value was 4.88%.

On to `CCOc1ccc(C(O)Cn2c(=N)n(CCN3CCCCC3)c3ccccc32)cc1` (stereo not drawn), for which the “activity, negative = inhibition” value is 9.41%.

On to `O=C(CCCNS(=O)(=O)c1cccc2nsnc12)NCCN1CCN(c2ccccc2F)CC1`, for which the “activity, negative = inhibition” value was -6.83%.

For `CC[N+](C)(CC)CCC[n+]1c(-c2ccccc2)c2cc(N)ccc2c2ccc(N)cc21`, the Potency is 4.47 µM (active) and 12.6 µM (active).

As for `COCCNC(=O)/C(C#N)=C/c1nc(N(C)C)n(-c2ccc(F)cc2)c1Cl`, the “activity, negative = inhibition” value was -2.69%.

For `CCCCCCCC[n+]1cccc(C(=O)N2c3c(nc(N)[nH]c3=O)NC(C)C2C)c1` (stereo not drawn), the Potency is 11.2 µM (active).

Take `O=C(NCc1ccco1)O[C@@H]1C(=O)c2cc(Br)ccc2O[C@H]1c1ccc2c(c1)OCO2`: the “activity, negative = inhibition” value was -2.95%.

For the compound `CC1(C)OC(=O)N2CCc3ccccc3C21C` (stereo not drawn), the “activity, negative = inhibition” value is -0.247%.

As for `CC1(C)C=CC(=O)[C@]2(C)C1CC(=O)[C@]1(C)C2CC[C@@]2(C)C(c3ccoc3)OC(=O)C3OC321` (stereo partly drawn), the “activity, negative = inhibition” value is -47.9%.

Take `Cc1ccccc1CN1C[C@@H]2C[C@@H](c3ccc4nsnc4c3)N3CCC[C@@]23C1=O`: the “activity, negative = inhibition” value was 6.4%.

Take `O=C1CC(c2ccccc2)=NN1c1ccc([N+](=O)[O-])cc1`: the “activity, negative = inhibition” value was 19.2%.

Consider `CC/C=C\C/C=C\C/C=C\C/C=C\C/C=C\C/C=C\CCC(=O)NC(C)C(=O)O` (stereo not drawn), for which the “activity, negative = inhibition” value is 5.36%.

As to `C[N+]1(CC(O)COc2ccccc2)CCN(C(=O)c2ccc([N+](=O)[O-])cc2)CC1` (stereo not drawn), the Potency is 12.6 µM (active).

`COC(=O)c1ccccc1NC(=S)NC(=O)c1ccccc1F`: the “activity, negative = inhibition” value was 8.73%.

Take `O=c1[nH]c2ccccc2n2c(-c3ccccc3)nnc12`: the Potency is 12.6 µM (active).

Turning to `Cc1ccccc1CN(c1ccc(C(=O)NCC2CCCO2)cc1)S(C)(=O)=O` (stereo not drawn), the “activity, negative = inhibition” value is -10.8%.

Consider `CC(=O)Nc1cccc([N+](=O)[O-])c1`, for which the “activity, negative = inhibition” value was 4.48%.

With `O=C(NCc1ccccn1)c1c(O)c2c([nH]c1=O)CCCC2`, the “activity, negative = inhibition” value was -0.895%.

For the compound `CCCCCCn1c(SCC(=O)c2ccccc2)nc2c1c(=O)[nH]c(=O)n2C`, the “activity, negative = inhibition” value is -8.12%.

For the compound `COc1ccccc1C1CCN(C(=S)Nc2ccc(Br)cc2)CC1`, the “activity, negative = inhibition” value is 3.54%.

Regarding `CC(=O)N(CC(O)CO)c1c(I)c(C(=O)NCC(O)CO)c(I)c(C(=O)NCC(O)CO)c1I` (stereo not drawn), the “activity, negative = inhibition” value is 9.65%.

Regarding `O=c1[nH]n(-c2ccc([N+](=O)[O-])cc2)c(=O)c2ccccc12`, the Potency was 14.1 µM (active).

Turning to `O=P(O)(CN1CCCCCC1)C1Cc2ccccc2C1`, the “activity, negative = inhibition” value was -3.29%.

`O=c1[nH]c(=O)c2nc3ccccc3nc2[nH]1`: the Potency entry is “inactive”.

For the compound `COc1ccc(-c2csc3nc(-c4ccccc4F)oc(=O)c23)cc1OC`, the “activity, negative = inhibition” value is 49.5%.

Take `N#Cc1cccc(CS(=O)(=O)c2nnnn2-c2cc(C(F)(F)F)cc(C(F)(F)F)c2)c1`: the “activity, negative = inhibition” value was 5.33%.

On to `Cc1ccc(C2=C/C(=C\c3cccnc3)C(=O)O2)cc1`, for which the Potency was 0.794 µM (active).

For `CCOC(=O)C1=C(C(=O)OCC)C(C(=O)OCC)N(S(=O)(=O)C(F)(F)F)c2ccccc21` (stereo not drawn), the “activity, negative = inhibition” value was 7.48%.

`CC(C)=CCN1CCC2(CCc3ccccc32)CC1`: the “activity, negative = inhibition” value is 7.2%.

On to `CC1(C)CC(N2CCN(C(c3ccccc3)c3ccccc3)CC2)=CC(=[N+]2CCCCC2)C1`, for which the Potency is 17.8 µM (active).

Consider `Nc1nc2c(ncn2[C@@H]2O[C@H](COP(=O)(O)OP(=O)(O)OP(=O)(O)O)[C@@H](O)C2O)c(=O)[nH]1` (stereo partly drawn), for which the “activity, negative = inhibition” value was 2.15%.

For the compound `C=C/C1=C/Cc2ccccc2[C@H](C[N+](=O)[O-])C(C(=O)OC)(C(=O)OC)C1`, the “activity, negative = inhibition” value is -0.39%.

As for `Cc1ccc2c(CC(=O)NCc3cccs3)coc2c1`, the “activity, negative = inhibition” value is -4.74%.

Take `COc1ccc(CC(N)C(=O)NC2C(O)[C@H](n3cnc4c(N(C)C)ncnc43)O[C@@H]2CO)cc1` (stereo partly drawn): the “activity, negative = inhibition” value is 3.32%.

As for `Cc1cc(C)cc(NC(=S)NCc2ccc(F)cc2)c1`, the “activity, negative = inhibition” value is 10.8%.

`COc1cc(C(=O)NCc2ccc3c(c2)cc(C)n3C)cc(OC)c1OC`: the “activity, negative = inhibition” value was -5.23%.

For `CCN1/C(=C\c2ccc3ccccc3[n+]2CC)Sc2cc(C)ccc21`, the “activity, negative = inhibition” value was 70.9%.
